MEKK2 mut-MEK5: MEK5 binding signal on mutant MEKK2 PB1, primary screen, biochemical, multiplex bead flow cytometry, Alexa488-MEK5; Alexa488-MEK5 binding to MEKK2 mutant; percent response, % at 10 µM; actives 0.35% (n = 290,000); in the data active means percent response above about 24%, passing the limit was not always enough
MEKK2 WT-MEK5: modulators of MEK5 binding to wildtype MEKK2, primary screen, biochemical, multiplex bead flow cytometry, Alexa488-MEK5 | binding response (% of control), % at 10 µM | Mitogen-activated protein kinase kinase kinase 2 (Homo sapiens), Q9Y2U5 | Alexa488-MEK5 binding to MEKK2 WT; actives lie on both sides | actives 1.1% (n = 290,000); in the data active means binding response below about 67% or above about 130%
Mot1-301 SUMO: yeast Mot1-301 growth rescue at high temperature, primary screen, SUMOylation pathway inhibitor project, S. cerevisiae, ATP luminescence, 38.5C; S. cerevisiae Mot1-301 growth rescue; percent above DMSO median, 100 means doubled; growth rescue, % at 18.8 µM; actives 1% (n = 320,000); AID 2716, 2010;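 active means every valid replicate shows activation above 250% relative to neutral control wells; inactive means the rest, any valid replicate at or below 250%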;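 further: OY570 slx delta 5 strain wells were the positive control but not used for scaling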
MEKK3 PB1 HTS: modulators of MEKK3-MEK5 PB1 binding, primary screen, biochemical, wildtype MEKK3, multiplex bead flow cytometry, Alexa488-MEK5 | actives 1.4% (n = 290,000) | Mitogen-activated protein kinase kinase kinase 3 (Homo sapiens), Q99759 | binding response (% of control), % at 10 µM | AID 1529, 2009 | bead-based flow cytometry, Alexa488-MEK5 binding to MEKK3; actives lie on both sides; 0 = blocked by unlabeled MEK5, 100 = vehicle;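 active means binding response more than 3 SD above or below the average of its plate-row segment, actives on both sides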;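 further: Alexa488 bead fluorescence after subtracting the streptavidin-only scavenger bead signal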
CHT block: inhibitors of human choline transporter CHT; B-score at 10 µM; High affinity choline transporter 1 (Homo sapiens), Q9GZV3; actives 0.86% (n = 310,000); CHT-expressing cells, membrane potential dye, choline response; hits give low values;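 active means B-score over 3 SD under the library average, and starting fluorescence ratio not unusually high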;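 further: choline stimulus applied at its EC90 after an EC20 pre-addition; B-score computed on integrated fluorescence ratio after choline addition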
Target sequence (Q9GZV3 whole entry, looked up): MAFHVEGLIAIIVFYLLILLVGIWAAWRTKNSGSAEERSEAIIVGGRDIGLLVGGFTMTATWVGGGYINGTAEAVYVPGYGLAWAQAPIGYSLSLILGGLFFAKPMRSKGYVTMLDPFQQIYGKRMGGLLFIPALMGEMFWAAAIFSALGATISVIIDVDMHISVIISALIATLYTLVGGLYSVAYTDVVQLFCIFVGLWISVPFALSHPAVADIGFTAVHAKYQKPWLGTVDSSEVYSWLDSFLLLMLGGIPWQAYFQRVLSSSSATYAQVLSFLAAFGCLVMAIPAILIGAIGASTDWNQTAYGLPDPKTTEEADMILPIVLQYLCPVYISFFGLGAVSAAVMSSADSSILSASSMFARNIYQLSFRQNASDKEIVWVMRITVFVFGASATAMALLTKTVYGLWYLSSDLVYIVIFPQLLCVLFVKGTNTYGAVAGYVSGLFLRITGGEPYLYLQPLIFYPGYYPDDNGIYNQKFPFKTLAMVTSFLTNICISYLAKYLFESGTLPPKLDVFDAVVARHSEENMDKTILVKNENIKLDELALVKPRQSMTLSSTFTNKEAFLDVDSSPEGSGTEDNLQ
CHT allo act: CHT positive allosteric modulators, primary screen, cell-based, membrane potential dye, choline EC20; CHT-expressing cells; hits give high values; LV-AA mutant CHT in HEK293 cells; B-score at 10 µM; High affinity choline transporter 1 (Homo sapiens), Q9GZV3; actives 0.49% (n = 310,000);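 active means initial fluorescence not abnormally high and integrated response B-score, plate-corrected, over 3 SD above library mean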
MEKK2wt confirm: modulators of MEK5 binding to wildtype MEKK2, confirmation, biochemical, single concentration, multiplex bead flow cytometry; shares compounds with MEKK3 PB1 HTS; Alexa488-MEK5 binding to MEKK2 WT; actives lie on both sides; binding response (% of control), % at 10 µM; actives 2.4% (n = 5,900); AID 1892, 2009; in the data active means binding response below about 16% or above about 210%; inactive means in between
MEKK2mut-MEK5: mutant MEKK2 PB1-MEK5 binding signal retest – biochemical, single concentration, multiplex bead flow cytometry, confirmation | Alexa488-MEK5 binding to MEKK2 mutant | actives 2% (n = 5,900) | percent response, % at 10 µM | shares compounds with MEKK3 PB1 HTS; in the data active means percent response mostly above about 71%, no sharp cut-off; inactive means mostly below about 38%;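 further: higher means compound restores mutant binding toward wildtype level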
MEKK3 confirm: MEKK3 wild-type PB1 binding to MEK5, inhibitors, confirmation, biochemical, bead multiplex flow cytometry, single concentration, wildtype; shares compounds with MEKK3 PB1 HTS; Alexa488-MEK5 binding to MEKK3; hits give low values; binding response (% of control), % at 10 µM; actives 1.8% (n = 5,900); AID 1894, 2009;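 active means binding response below 72% of control, or above a set upper limit, though filed actives all read lower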;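 further: 100% = DMSO only wells and 0% = binding blocked by excess unlabeled MEK5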
An asterisk follows results filed as active; i = inactive; x = not tested or not shown; [ ] = dose if it differs, or a comment. A selection: hits, their analogues and other compounds. The true share with any hit is near 4.1%.

SMILES	MEKK2 mut-MEK5	MEKK2 WT-MEK5	Mot1-301 SUMO	MEKK3 PB1 HTS	CHT block	CHT allo act	MEKK2wt confirm	MEKK2mut-MEK5	MEKK3 confirm
Cc1ccccc1NC(=O)c1nc2nccc(C)n2n1	-3	91	5	69*[inhibitor]	i	i	110	-2	102
N#CC1=C(N)Oc2n[nH]c(-c3cccs3)c2C1c1cccnc1 (centres undefined)	6	108	-8	123*	i	i	120	6	92
COc1cc2c3nnc(-c4ccc(F)cc4)c-3cn(Cc3ccc(C)cc3)c2cc1OC	50*	179*	-23	116	i	i	204	74*	109
COc1ccc(/C=C(\NC(=O)c2ccc(C)cc2)C(=O)NCCCn2ccnc2)cc1OC	1	102	6	104	i	i	x	x	x
CCOC(=O)/C(C#N)=C/C1=C(N2CCOCC2)C(C)(C)OCC1	4	99	-6	99	i	i	x	x	x
CCOc1ccc(/C=C/C(=O)NCc2ccccc2)cc1	0	108	20	137*	i	i	109	11	109
Cc1cccc(C2c3[nH]c4ccccc4c3CCN2Cc2cccn2-c2ncccn2)c1 (centres undefined)	30	149*	4	110	i	i	109	5	102
CC(=O)c1ccc(NC(=O)C2CCCO2)cc1 (centres undefined)	3	108	0	107	i	i	x	x	x
Cc1ccc2c(Cl)c(C)c(N3CCCCC3)nc2n1	1	105	27	131*	i	i	106	3	106
O=C(C1CC(=O)N(c2ccccc2)C1)N1CCN(c2ccc(F)cc2)CC1 (centres undefined)	-2	98	99	101	i	i	x	x	x
CCn1cc(Br)c(C(=O)NCc2ccco2)n1	-25	65	-5	43*[inhibitor]	i	i	101	-3	101
O=C(Nc1nnc(-c2ccco2)o1)c1ccc(N2C(=O)CCC2=O)cc1	-2	87	0	70*[inhibitor]	i	i	95	2	106
Cc1ccc(C(=O)N[C@H](C(=O)OCC(=O)NC2CCS(=O)(=O)C2)C(C)C)cc1 (some centres undefined)	0	110	-11	132*	i	i	105	17	103
CCn1c(CCNC(=O)c2cccs2)nnc1SCC(=O)NC1CCCCC1	-41	0.0*[inhibitor]	1	1.0*[inhibitor]	i	i	94	-8	96
COc1cc2c3nnc(-c4ccc(F)cc4)c-3cn(Cc3cccc(C)c3)c2cc1OC	48*	167*	-40	104	i	i	197	61	108
CCOC(=O)c1ccc(NC(=O)CN2C(=O)CSCC2=O)cc1	0	103	3	132*	i	i	96	-2	93
COc1ccc(CNC(=O)C(c2ccccc2F)N(C(=O)c2csnn2)C2CC2)cc1 (centres undefined)	-5	93	53	99	i	i	x	x	x
CC(NC(=O)C12CC3CC(CC(C3)C1)C2)c1ccc(F)cc1 (centres undefined)	-3	99	-9	101	i	i	x	x	x
COc1ccc(CN(C(=O)c2cc3ccccc3oc2=O)C2CCS(=O)(=O)C2)cc1OC (centres undefined)	-9	91	157	97	i	i	x	x	x
CCCCC(CC)C(=O)N1CCN(C(=O)c2ccco2)CC1 (centres undefined)	0	108	x	117	i	i	x	x	x
CCOCCCNC(=O)C(c1ccc(C)cc1)N(Cc1cccs1)C(=O)c1ccccn1 (centres undefined)	1	103	17	107	i	i	x	x	x
Cc1ccc(N2CC(C(=O)Nc3nc4ccc(S(C)(=O)=O)cc4s3)CC2=O)cc1C (centres undefined)	-1	96	148	99	i	i	x	x	x
Cc1ccc(NC(=O)CN(C)C(=O)CN2C(=O)NC(C)(c3ccccc3)C2=O)cc1 (centres undefined)	-5	91	-17	79*[inhibitor]	i	i	101	3	101
COc1ccc(C2C3=C(CC(C)(C)CC3=O)Oc3ncn(Cc4ccco4)c(=N)c32)cc1 (centres undefined)	-26	-1.0*[inhibitor]	13	2.0*[inhibitor]	i	i	105	7	103
